97 molecules from ChEMBL document CHEMBL3988442, “University of Dundee, Small-Polar-MMV Screening Library” (2021) can be followed below.

Hit rate of the full screen: of about 48,000 compounds, about 13,000 (27%) showed an effect of 50% or more. Some of the results follow.

In this test the test system is Wolbachia pipientis. Nature of the test: Anti-Wolbachia Cell-Based Screen. The conditions noted are these: 5 µM. Further details: scale not given: in the data most compounds retested in dose-response had high values. It counts as functional.
Take `O=C(CN1CCOc2ccc(Cl)cc21)NCCCn1ccnc1`: the “Percent Effect” value is reported as 9.044%. The figure for `c1cncc(OCc2noc3c2CN(Cc2ccoc2)CC3)c1` is 7.434%. With `Cc1ccc(N2CCCC(N(C)Cc3c(C)noc3C)C2)nn1` (configuration not stated), the “Percent Effect” value was determined as -3.849%. Consider `CCn1cnnc1CNC(=O)N(C)Cc1cccc(OC(F)F)c1`, for which the “Percent Effect” value turned out to be 110.2%. `CN(C)Cc1ccnc(C2CCCN2Cc2cc3ccccc3s2)n1` (configuration not stated): the “Percent Effect” value is on record as 97.93%. The figure for `CC(C)N(CC(=O)O)Cc1cccc(Br)c1.Cl` is -4.939%; for `CCCn1cnnc1CNC1CSCCSC1` it is 10.77%. With `CCO[C@H]1CC[C@H]2[C@H]1OCCN2CCOCc1ccccc1.O=C(O)C(F)(F)F` the figure was -37.65%; with `COc1ccc(CCNC(=O)C2CCCOC2)c(Cl)c1` (configuration not stated), 0.5663%. As to `N#Cc1ccccc1CN(CC(N)=O)C1CCCC1`, the “Percent Effect” value is -5.252%. With `COc1cc(N2CCCC(c3nccn3Cc3cscn3)C2)nc(N)n1` (configuration not stated), the “Percent Effect” value was 2.098%. Take `Cn1cnnc1CN1CCC2(CCCN(C3CCCCC3)C2=O)C1` (configuration not stated): the “Percent Effect” value worked out at 111.9%. `CCNc1ncc(C(=O)N(C)Cc2nc3ccccc3n2C)cn1`: the “Percent Effect” value is -2.006%. For `OCC1N(Cc2ccc(F)cc2)[C@H]2CC[C@]1(O)CC2` (some centres not stated), the “Percent Effect” value was 104.7%.

Turning to `Cc1nn(C)c(C)c1CCC(=O)N1CCCC(n2cccn2)C1` (configuration not stated), the “Percent Effect” value is on record as 104.5%. As to `COc1ccc(CNC(=O)CCn2cc(C)cn2)cc1C`, the “Percent Effect” value is -6.428%.

On to `COc1ccccc1NCc1cscn1.Cl`, for which the “Percent Effect” value is reported as -2.575%. As to `COc1ccc(CNC(=O)CCSCc2csc(C)n2)cn1`, the “Percent Effect” value turned out to be 99.67%. As for `CC[C@H](C)[C@H](N)C(=O)N1CC(=O)c2sc(Nc3ccc(F)cc3)nc2C1`, the “Percent Effect” value is 106.2%. With `CN1CCOC(CNCc2csc(C3CCCCC3)n2)C1` (configuration not stated) the figure was 102.8%. The figure for `CO[C@H]1CCN(C(=O)Cc2ccc(F)cc2)[C@H]1Cc1ccncc1` is 101.6%; for `CCCN1CCC(c2nc3ccc(-c4ccncc4)cn3n2)CC1.O=C(O)C(F)(F)F.O=C(O)C(F)(F)F` it is 100.7%; for `CCCS(=O)(=O)N1C[C@@H]2CC[C@H](C1)N(Cc1cscn1)C2=O` it is -56.87%. With `CN(C)c1ccc(CNC(=O)NCCc2ccccn2)cn1`, the “Percent Effect” value was 91.3%.

As to `CC(O)CN(c1ccccc1)S(=O)(=O)c1cc(C(=O)O)cc2c1CCC2` (configuration not stated), the “Percent Effect” value is on record as 5.053%. The figure for `CCCc1ccc(C(=O)N2Cc3c(Cn4ccnc4)nn(C)c3C2)cc1.O=CO` is -14.37%; for `O=C(c1ccccc1F)N1CC(c2nc(-c3ccc[nH]c3=O)no2)C1` it is 1.982%; for `CC(C)NCC1(O)CCCN(CCC2CCCCC2)C1=O` (configuration not stated) it is -46.74%. As to `Cc1ccc2[nH]c(C(=O)NCCCn3ccnn3)c(C)c2c1`, the “Percent Effect” value is on record as -11.21%. With `CCOC(C)c1nc(Cn2cc(C)cn2)cs1` (configuration not stated) the figure was -10.7%.

Regarding `Cc1cc(S(C)(=O)=O)c(C)c(S(=O)(=O)NCC2CCCO2)c1` (configuration not stated), the “Percent Effect” value was determined as -7.327%.

For `CC(Cn1cccn1)NC(=O)Nc1nnc(C2CC2)s1` (configuration not stated), the “Percent Effect” value is given as -3.463%. With `COCc1cn(CC2CCN(Cc3cc(C)[nH]n3)CC2)nn1` the figure was 114.7%; with `CCN(CC)C(=O)N1CCN(C(=O)C2CCCc3[nH]ncc32)CC1` (configuration not stated), -7.717%. On to `Cc1ccc(CSCCn2nc3ccccn3c2=O)cc1`, for which the “Percent Effect” value was -0.2652%. In the case of `c1ccc(-c2noc(CN3CCc4c(ncn4C4CC4)C3)n2)nc1`, the “Percent Effect” value amounted to -14.25%. `Cc1cccc(CNC(=O)Nc2ccc3c(c2)CCCC(=O)N3)c1`: the “Percent Effect” value is reported as -8.181%. The figure for `CN(C)C1CC2(CCN(C(=O)c3csnn3)CC2)c2ccccc21.O=C(O)C(F)(F)F` (configuration not stated) is -2.029%; for `Cc1nc(CN2CCC(N(C)Cc3noc(C(C)C)n3)C2)cs1` (configuration not stated) it is 19.33%; for `CC(C)C(C)NC(=O)Nc1cccn(C)c1=O` (configuration not stated) it is 14.72%. `O=S(=O)(NCCN1CCOCC1)c1cncc(Cl)c1`: the “Percent Effect” value is -2.689%. The figure for `COC(=O)C(c1cc(F)ccc1F)N(C)C(=O)c1cnc(C)cn1` (configuration not stated) is 103%. With `CC(C)C(=O)NC1COC2(CCN(C(=O)c3cccnc3)CC2)C1` (configuration not stated), the “Percent Effect” value is recorded as 16.59%. The figure for `Nc1nccc(N[C@H]2CN(CC(=O)NC3CCCCC3)C[C@@H]2C2CC2)n1` is -21.82%. Consider `Cc1ccccc1C1(C(=O)N2CCCC(n3cncn3)C2)CC1` (configuration not stated), for which the “Percent Effect” value is 122.4%. Turning to `CN1CC(Oc2ccccc2)=NC(SCC(=O)Nc2ccccc2Cl)=N1`, the “Percent Effect” value is listed as 15.6%. Take `CCNC(=O)N1CCC(NC(=O)NCCCc2cccc(F)c2)C1` (configuration not stated): the “Percent Effect” value was -2.549%. Consider `COCc1cccc(CNc2cnn(C(C)(C)C)c(=O)c2Cl)c1`, for which the “Percent Effect” value stood at -38.78%. Turning to `CNC(=O)C1CCCCN1C(=O)c1csc(-c2ccc(C)cc2)n1` (configuration not stated), the “Percent Effect” value is on record as -3.515%. The figure for `CN(C)CCO[C@@H]1CC[C@H]2[C@H]1OCCN2C(=O)c1ccc(F)cc1.O=C(O)C(F)(F)F` is 97.45%; for `Cc1nc(COCc2cnc3n2CCN(CC2CCC2)C3C)cs1.O=C(O)C(F)(F)F` (configuration not stated) it is -9.854%; for `N#Cc1cc(C#N)c(SCCC(=O)Nc2ccc(F)cc2)nc1N` it is -13.62%.

With `CN(C)C(=O)CN1C[C@H]2CCN(C(=O)C3CCCO3)CC[C@H]2S1(=O)=O` (some centres not stated), the “Percent Effect” value is listed as -8.272%. With `O=C(NCc1nnc2n1CCC2)c1ccc(C2CCCO2)s1` (configuration not stated) the figure was 92.93%; with `O=C(Nc1cnc(Oc2ccccc2)nc1)C1CC1`, 12.01%; with `Cc1nn(C)c(C)c1CC(=O)N1CCCC(n2ccnc2)C1` (configuration not stated), -6.925%. `Cc1cc(Cl)c2c(c1)C1(NC(=O)c3cccnc3N1)C(=O)N2` (configuration not stated): the “Percent Effect” value is given as -1.916%. With `c1ccc(Cc2noc(CN3CCCCC3Cn3cccn3)n2)cc1` (configuration not stated) the figure was 121.7%; with `COCC1CN(C(=O)c2cccn2C)Cc2ncnn2C1` (configuration not stated), -3.009%. On to `Cc1cnn(C2CCCN(C(=O)c3c(C)oc(C)c3C)C2)c1` (configuration not stated), for which the “Percent Effect” value is reported as 2.216%. Take `CC1CCN(CCNC(=O)c2cncnc2C(C)C)CC1`: the “Percent Effect” value is recorded as -7.999%.

On to `CCCNC(=O)C1CCCN(c2ccc3nncn3n2)C1` (configuration not stated), for which the “Percent Effect” value came to 106.8%. Regarding `CN(Cc1ccc([S+](C)[O-])cc1)c1ccc(Cl)cn1` (configuration not stated), the “Percent Effect” value is on record as -11.61%. The figure for `CN(C)CC1CN(Cc2coc(-c3cccs3)n2)CCO1` (configuration not stated) is -7.744%.

As to `Nc1cc2c(nn1)CCN(C(=O)CC1CCCC1)C2`, the “Percent Effect” value stood at -4.566%. `CC1CCCN(C(=O)c2csc(S(N)(=O)=O)c2)CC1` (configuration not stated): the “Percent Effect” value is reported as -10.27%. As for `COc1nn(C)cc1C(=O)NCC(OC)c1ccccc1C` (configuration not stated), the “Percent Effect” value came out at 0.6487%. With `COc1ncc(NS(=O)(=O)c2ccc(OC)c(C)c2)c(OC)n1` the figure was -43.62%; with `Cn1cc(C(=O)CC2CCCN2C(=O)c2cncc3ccccc23)cn1` (configuration not stated), 0.2394%; with `O=C(CCN1CCCCC1)N1CCC(Cc2ccc(CO)cc2)C1` (configuration not stated), -4.228%. The figure for `O=C(C1CC=CC1)N1CC[C@@H]2O[C@@H](COCC3CCOCC3)CC[C@@H]21` is -9.606%.

For `Cc1nc(CCNC(=O)C2CC(=O)N(C(C)(C)C)C2)sc1Cl` (configuration not stated), the “Percent Effect” value was -46.08%. With `O=C(c1cc[nH]n1)N1CCc2ncnc(NCc3ccccn3)c2CC1`, the “Percent Effect” value is reported as -6.382%. As for `CC(C)CCNC(=O)c1ccc(Cl)c(NS(C)(=O)=O)c1`, the “Percent Effect” value was 2.284%.

With `CN(C)C(=O)N[C@@H]1CN(S(C)(=O)=O)[C@@H]2CCCO[C@@H]21`, the “Percent Effect” value is on record as -12.16%. As for `CC(C)c1nc2n(n1)CC(NCc1nc(-c3ccsc3)no1)CC2` (configuration not stated), the “Percent Effect” value is listed as -1.114%.

Take `COCCOCC(=O)NCCCOC1CCCc2ccccc21` (configuration not stated): the “Percent Effect” value is -58.49%. Consider `O=C(CCNS(=O)(=O)c1ccccc1)NCc1ccoc1`, for which the “Percent Effect” value stood at -4.508%. Consider `COc1ccc(C(=O)N(C)Cc2nnc3ccccn23)c(OC)c1`, for which the “Percent Effect” value is recorded as -6.181%.

Turning to `Cn1ccc(CN2CCN(CC3CC3)CC2)cc1=O`, the “Percent Effect” value turned out to be 107.4%. With `Br.Cc1ccccc1OC1CCN(CC(=O)Nc2cnn(C)c2C)CC1` the figure was 127.8%; with `Cc1ccc(C(=O)N2C[C@@H]3CN(S(C)(=O)=O)CCO[C@@H]3C2)o1`, -11.28%. With `Cc1nc(S(=O)(=O)CCn2cccn2)n(C2CCCC2)c1C` the figure was -3.165%. Regarding `Cn1cc(NC(=O)NC2CCCN(c3ccccc3Cl)C2=O)cn1` (configuration not stated), the “Percent Effect” value is on record as -13.39%.

As to `COCCN1CCc2ncnc(NC(C)C)c2CC1.O=C(O)C(F)(F)F`, the “Percent Effect” value worked out at 87.2%. As to `Cc1ccccc1N1CCN(C(=O)c2cnc(N(C)C)nc2C)C(C)C1` (configuration not stated), the “Percent Effect” value came out at 26.11%. For `Cc1nnc2n1CC(CNCc1nc(-c3cccs3)no1)CC2` (configuration not stated), the “Percent Effect” value is listed as -7.356%. With `CC(C)(C)n1cc(C#N)cc1NC(=O)CCS(=O)(=O)C1CCCC1` the figure was -10.01%; with `CC(C)c1nccn1C1CCCN(C(=O)c2ccc3[nH]nnc3c2)C1` (configuration not stated), -9.073%; with `CC(C)(C)c1nc(CN2CCC(c3nc4cc(Cl)ccc4o3)CC2)no1`, -20.96%.

Take `Cc1ccc(N2CCOCC3(CCCN(c4ncc(F)cn4)C3)C2)nn1` (configuration not stated): the “Percent Effect” value was determined as 110.3%. As to `Cc1cc(C2CCCN2CCCS(=O)(=O)c2ccccc2)no1` (configuration not stated), the “Percent Effect” value is -10.32%.

For the molecule `Cc1cc2ccccc2n1CCC(=O)N1CCCC1Cn1cccn1` (configuration not stated), the “Percent Effect” value worked out at -4.808%. With `CN1C(=O)CC(c2ccccc2)C12CCN(c1ncccn1)CC2` (configuration not stated), the “Percent Effect” value is recorded as -22.26%.

Take `O=C(O)C(F)(F)F.O=S(=O)(C1CC1)N1CCO[C@@H]2CN(Cc3cccs3)C[C@@H]2C1`: the “Percent Effect” value was 3.839%. Consider `CS(=O)(=O)N1CCN(c2ccnc(N3CCCCC3)n2)CC1`, for which the “Percent Effect” value is 0.3412%.

As for `CCN1CCN2CCCN(S(=O)(=O)c3ccc(S(C)(=O)=O)cc3)C2C1=O` (configuration not stated), the “Percent Effect” value was 10.86%.
